Measured values as given in the supplement of paper PMC11628255, “Interference of metal ions on the bioluminescent signal of firefly, Renilla, and NanoLuc luciferases in high-throughput screening assays” (Frontiers in Chemistry, 2024).
± gives the standard deviation of the averaged measurements.

Test system: firefly luciferase (FLuc)
Test: residual bioluminescent signal relative to negative control without GSH; higher = less interference (more residual luciferase signal)
Conditions: screening conditions buffer
Method: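 Selected metal salts at 3-4 concentrations tested on purified FLuc, NLuc or RLuc in screening buffer with 0, 0.2 or 2 mM glutathione added; 10 min enzyme pre-incubation at RT, luminescence 10 min after substrate. Signal normalised to negative control without GSH (% N_VALUE); triplicate wells.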

[1] = metal salt concentration 1 mM, glutathione 0 mM
[2] = metal salt concentration 1 mM, glutathione 0.2 mM
[3] = metal salt concentration 1 mM, glutathione 2 mM

| SMILES | residual bioluminescent signal (metal salt concentration 0.0001 mM, glutathione 0 mM) [%] | residual bioluminescent signal (metal salt concentration 0.0001 mM, glutathione 0.2 mM) [%] | residual bioluminescent signal (metal salt concentration 0.0001 mM, glutathione 2 mM) [%] | residual bioluminescent signal (metal salt concentration 0.0047 mM, glutathione 0 mM) [%] | residual bioluminescent signal (metal salt concentration 0.0047 mM, glutathione 0.2 mM) [%] | residual bioluminescent signal (metal salt concentration 0.0047 mM, glutathione 2 mM) [%] | residual bioluminescent signal (metal salt concentration 0.02 mM, glutathione 0 mM) [%] | residual bioluminescent signal (metal salt concentration 0.02 mM, glutathione 0.2 mM) [%] | residual bioluminescent signal (metal salt concentration 0.02 mM, glutathione 2 mM) [%] | residual bioluminescent signal [1] [%] | residual bioluminescent signal [2] [%] | residual bioluminescent signal [3] [%] | residual bioluminescent signal (metal salt concentration 0.2 mM, glutathione 0 mM) [%] | residual bioluminescent signal (metal salt concentration 0.2 mM, glutathione 0.2 mM) [%] | residual bioluminescent signal (metal salt concentration 0.2 mM, glutathione 2 mM) [%] | residual bioluminescent signal (metal salt concentration 0.26 mM, glutathione 0 mM) [%] | residual bioluminescent signal (metal salt concentration 0.26 mM, glutathione 0.2 mM) [%] | residual bioluminescent signal (metal salt concentration 0.26 mM, glutathione 2 mM) [%] |
| --- | --- | --- | --- | --- | --- | --- | --- | --- | --- | --- | --- | --- | --- | --- | --- | --- | --- | --- |
| [Cl][Fe]([Cl])[Cl] [iron(III) chloride] | 89.7 ± 5 | 66.3 ± 5.5 | 0.338 ± 0.22 | 51.2 ± 3.8 | 36.4 ± 2.5 | 0.483 ± 0.17 | 1.11 ± 0.084 | 0.87 ± 0.14 | 0.725 ± 0.43 | 1.06 ± 0.36 | 0.628 ± 0.47 | 0.29 ± 0.14 |  |  |  |  |  |  |
| [Cl][Fe][Cl] [iron(II) chloride] |  |  |  |  |  |  |  |  |  | 0.58 ± 0.29 | 0.556 ± 0.31 | 0.531 ± 0.22 | 98.6 ± 7.2 | 85.2 ± 7.9 | 0.483 ± 0.3 | 2.17 ± 0.52 | 0.87 ± 0.25 | 0.387 ± 0.3 |
